mHTT-CaM PPI inh – inhibitors of human mutant huntingtin-calmodulin interaction; P42858; AlphaScreen His-mHTT/GST-CaM binding, luminescence; 190,000 tested, 3.6% active; inhibition, % at 15 µM;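 also: 0% = both proteins with DMSO and 100% = one protein alone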
Pf apPOL inh – Pf-apPOL DNA polymerase inhibition; AID 1794808; 210,000 tested, 0.25% active; Recombinant Pf-apPOL, molecular beacon fluorescence, 1.5 h; inhibition, % at 10 µM
An asterisk follows results filed as active; i = inactive; / = no result given; ! = a repeat was not active. Only some compounds are listed: those with a hit (about 3.6% of all), similar ones and a draw of the others. Rule as the data show it: active = inhibition above about 50%; inactive = the rest.

SMILES | mHTT-CaM PPI inh | Pf apPOL inh
Cc1ccc2ncn(C3CCN(C(=O)Nc4cc(Cl)ccc4C)CC3)c(=O)c2c1 | -0.1 | 1.5
C1CCN(C2CCN(C3CC4CCC3C4)CC2)CC1 (configuration not stated) | -7.3 | -4.3
COc1ccccc1CNS(=O)(=O)c1ccc(F)c(C(=O)Nc2ccc(C)c(Cl)c2)c1 | 70.0* | 0.5
O=C(CSCc1ccccc1)N1CCN(c2ccc(-c3cccs3)nn2)CC1 | 7.6 | -20.9
COc1cccc2c1C(=O)c1c(O)c3c(c(O)c1C2=O)CC(O)(C(=O)CO)CC3OC1CC(N)C(O)C(C)O1 (configuration not stated) | / | i
CCC(=O)NC(=O)NC(c1ccccc1)c1ccccc1 | -4.9 | 0.1
COC(=O)COc1ccc2c(c1)OC(=Cc1ccccc1Cl)C2=O | 10.4 | -7.9
CCNS(=O)(=O)c1cccc2c1C(=O)c1ccccc1C2=O | 12.0 | 4.1
NC(=O)CN1C(=O)C(=Cc2ccco2)N=C1c1ccccc1 | / | 2.9
CCNC(=O)C1CCCc2c1[nH]c1ccc(Cl)cc21 (configuration not stated) | 99.9*! | -3.9
CCCCNC(=O)ON=C(N)Cc1cccs1 | / | 3.1
O=[N+]([O-])c1ccc(O)c(C=Nc2cccc3ncccc23)c1 | 26.0 | -1.5
Cc1ccc(C(=O)N2CCC(CCNS(=O)(=O)c3ccc(F)cc3)CC2)cc1 | 53.2* | -1.6
O=C1CCCCN1c1cccc(NS(=O)(=O)c2ccccc2[N+](=O)[O-])c1 | -2.2 | 5.2
Cc1c(CCOC(=O)CC23CC4CC(CC(C4)C2)C3)sc[n+]1CC(=O)c1ccccc1 | 93.8* | -3.6
FC(F)(F)c1cc(-c2ccccc2)n2ncnc2n1 | 1.0 | 27.4
O=C1C(=Cc2ccc(N3CCOCC3)o2)C(=O)c2ccccc21 | 14.0 | 23.7
Cc1ccc(C=CC(=O)c2cc(Cl)ccc2O)cc1 | 1.8 | -4.6
Cc1cccc(Nc2nc(CC(=O)NCCOc3ccc(F)cc3)cs2)n1 | -0.8 | -5.8
COc1cccc(NC(=O)c2ccnc(N3CCC(C(=O)NCc4ccco4)CC3)c2)c1 | 21.0 | 3.6
COc1cc(C(=O)n2c(C)nc3ccccc32)cc(OC)c1OC | 89.2* | -11.8
COc1ccc(Br)cc1C1SCCN1C(=O)c1cc2ccccc2oc1=O (configuration not stated) | 13.0 | 11.6
CC(C)(C)n1nc2c(c1NC(=O)c1cccc(Br)c1)CSC2 | 53.0* | 2.8
Cc1ccccc1N=C1Nc2ccccc2N[C@]12C[C@H]1CCCC(=O)N3CC[C@@H](C2)[C@@H]13 | 14.7 | -1.2
CC1(C)OC(=O)C(=Cc2ccc(-c3ccccc3[N+](=O)[O-])o2)C(=O)O1 | 1.0 | 5.2
SMILES | mHTT-CaM PPI inh | Pf apPOL inh
CC(C)C(=O)NC(c1ccco1)c1ccc2cccnc2c1O (configuration not stated) | 99.7* | 1.4
COCCNC(=O)C1CCCN(C(=O)c2cccc(C(F)(F)F)c2)C1 (configuration not stated) | 25.8 | -1.1
Cc1cc(C)cc(C(=O)N2CCCN(Cc3nc4ccccc4o3)CC2)c1 | 34.5 | 3.2
Brc1cc2c(cc1[C@H]1Nc3ccccc3[C@H]3C=CC[C@H]31)OCO2 | / | 6.5
Cc1ccc(-c2ccc(CN3C(C(C)C)C(=O)N(Cc4cn(Cc5ccco5)nn4)CCS3(=O)=O)cc2)cc1 (configuration not stated) | 64.7* | -5.7
CCCc1ccc(OCC(O)CN2CCCC2)cc1 (configuration not stated) | -3.0 | -1.4
Cc1ccc(/C=C2\SC(N3CC(C)OC(C)C3)=NC2=O)o1 (configuration not stated) | 3.0 | -1.0
O=[N+]([O-])c1cccc(S(=O)(=O)N2CCCC2)c1 | -3.4 | -10.0
CC(=O)Nc1cccc(N2CC(C(=O)Nc3ccc(Cl)cc3F)CC2=O)c1 (configuration not stated) | -10.5 | -1.7
CSCCC(NC(=O)c1ccccc1NC(=O)c1ccc(-c2ccccc2)cc1)C(=O)O (configuration not stated) | 14.0 | -2.1
CCCCOc1ccc(-c2csc(N)n2)cc1[N+](=O)[O-] | 22.3 | 3.3
Cc1ccc(NC(=O)C2CCCN(c3cnn(C)c(=O)c3)C2)cc1 (configuration not stated) | -8.9 | 2.2
O=C1NC(c2ccc(Br)cc2)=C(c2ccccc2)C1=O | 53.0* | -2.7
O=[N+]([O-])c1cc2c(cc1C=Nc1ccc(Cl)c(Cl)c1)OCO2 | 41.0 | 2.6
CCN(CC)c1ccc(C(NC(=O)C(C)C)c2ccc3cccnc3c2O)cc1 (configuration not stated) | 100.0* | 6.1
CC1=N/C(=C\c2ccc([N+](=O)[O-])cc2)C(=O)N1c1cccc(F)c1 | 5.0 | -6.0
CCOC(=O)C(=O)NCC(c1ccc2c(c1)OCO2)N1CCOCC1 (configuration not stated) | -13.9 | -5.6
COc1ccc(OC)c(CNC2CCCC2)c1 | -2.0 | 6.4
Cc1cccc(N2CC(C(=O)N3CCCCCC3)CC2=O)c1 (configuration not stated) | -3.5 | -2.2
O=C(NCCc1c[nH]c2ccccc12)c1cc2nc(-c3cccs3)cc(C(F)(F)Cl)n2n1 | 82.0* | -0.7
CC(=O)C1=C(O)C(=O)N(c2ccc(S(N)(=O)=O)cc2)C1c1ccc(F)cc1 (configuration not stated) | 3.0 | -6.8
Oc1c(Cl)cc(Cl)cc1C=Nc1cccc2cccnc12 | 55.0* | 5.9
CC(C)C(=O)NC(c1ccccc1)c1ccc2cccnc2c1O (configuration not stated) | 100.0* | -7.6
CC(C)C[C@H]1COc2cccc(N3CCN(Cc4ccccc4F)CC3)c2S(=O)(=O)N1 | 80.5* | -3.2
Cc1ccc(O)c(C2NC(=O)c3c(sc(C)c3C)N2)c1 (configuration not stated) | 72.0* | -6.2
SMILES | mHTT-CaM PPI inh | Pf apPOL inh
Cc1ccc(NC(=O)Cc2nc(-c3ccccn3)n[nH]2)c(C)c1 | 85.9* | -5.2
Cc1cc(C)c(CNC(=O)c2cn3c(n2)CN(CC(C)C)CC3)c(C)c1 | 70.7* | -0.5
O=C(C1CC1)N1CCC(c2cnn(-c3cccc(F)c3)c2)CC1 | -10.1 | -3.0
COc1cccc(Nc2nc(-c3ccccc3)cs2)c1 | 61.8* | 0.6
Cc1nc(N)sc1-c1csc(Nc2ccccn2)n1 | 87.0* | -6.1
Cc1cccc(N2C=C(C#N)S(=O)(=O)c3ccc(Cl)cc32)c1C | 1.1 | -4.0
N#Cc1c(C(F)(F)F)cc(-c2ccccc2)nc1SCCC(N)=O | -23.9 | -8.7
CCc1ccc(C2C(C#N)=C(N)N(c3ccc([N+](=O)[O-])cc3)C3=C2C(=O)CC(C)(C)C3)s1 (configuration not stated) | 49.0 | 0.9
O=C(Nc1ccc(Cl)c(Cl)c1)Nc1ccc2c(c1)OCO2 | 16.4 | -0.5
CCOc1ccc(NC(=O)c2ccc(C)o2)cc1 | 3.2 | -3.4
CCCN1CCc2nc(Nc3cc(OC)cc(OC)c3)ncc2C1 | 7.5 | -0.5
Cc1ccc(C2CC(c3ccccc3Cl)=NN2C(=O)CN(C)C(=O)C2CC2)cc1 (configuration not stated) | 88.2* | 0.6
NC(N)=Nc1nc(-c2ccccc2)c2ccccc2n1 | 73.3* | -2.0
CC(=O)N1CCCC1c1nc2cc(-c3ccc(F)cc3F)ccc2o1 (configuration not stated) | 41.9 | -3.9
c1coc(-c2nc3sc(-c4ccco4)nc3s2)c1 | 100.2* | -17.6
COc1ccc(S(=O)(=O)N2CCN(S(=O)(=O)c3ccc([N+](=O)[O-])cc3)CC2)cc1 | -6.0 | -6.1

Screening data: PubChem BioAssay, University of Kansas High Throughput Screening Laboratory
